Bioassay records as filed in PubChem BioAssay.
FMDV antiviral: High Throughput Screening for Foot and Mouth Disease Virus Antivirals; FMDV antiviral cell-based qHTS; AID 1159524, 2015; Potency, µM (doses to about 57.9 µM), for inactives: top-dose activity change, negative = inhibition, usual class: inhibitors; hit rate 1.2% among 410,000; calls by dose curve; tested in HEK293T cells; also: read-out not given here; potency is read from the fitted curve at half-maximal effect; nearly all actives have a fitted effect of over 45% in size
Vaccinia mCherry: qHTS for Stage-Specific Inhibitors of Vaccinia Orthopoxvirus: mCherry Reporter Primary qHTS; Vaccinia virus mCherry reporter infection, fluorescence; Potency, µM (series often up to 36.5 µM), without a hit: top-dose activity change, negative = inhibition, usual class: inhibitors; hit rate 0.63% among 310,000; AID 720579, 2013; calls by dose curve; tested in A549 cells; also: potency is read from the fitted curve at half-maximal effect; nearly all actives have a fitted effect of over 35% in size
Vaccinia Venus: qHTS for Stage-Specific Inhibitors of Vaccinia Orthopoxvirus: Venus Reporter Primary qHTS. Vaccinia virus Venus reporter expression, fluorescence. Potency, µM (top dose mostly 36.5 µM), without a hit: at the top dose activity change, negative = inhibition, actives largely listed as inhibitors. hit rate 0.46% among 330,000; calls by dose curve; tested in A549 cells; also: potency is read from the fitted curve at half-maximal effect; nearly all actives have a fitted effect of over 30% in size
HCV inhibitor: qHTS Assay for Inhibitors of Hepatitis C Virus (HCV); AID 651820, 2012; Huh7.5.1 HCVcc-Cre infection, luciferase reporter, 44 h; hit rate 3.4% among 340,000; Potency, µM (series often up to 41.8 µM), inactives show top-dose activity change, negative = inhibition, most hits filed as inhibitors; active = well fitted inhibition curve with a large enough effect; inconclusive = small, poorly fitted or top-dose-only effect, or another doubt; inactive = no such curve, though single readings can be large or run the other way; also: potency is read from the fitted curve at half-maximal effect
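Reporter virus HCVcc-Cre (~0.5 moi) infects cells exposed to compound; seeding density 1,000 cells/well with 4 h settling beforehand. Luminescence, 15 sec read, taken 44 h post-infection following a 15 min RT substrate incubation.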
HCMV antiviral: qHTS Assay for inhibitors of the human cytomegalovirus (HCMV). hit rate 4.5% among 410,000. activity change, negative = inhibition, % at 57.5 µM. HFF cells, HCMV-luciferase reporter, 72 h; active compounds read low. AID 1259415, 2018; in the data active = activity change below about -60%; inconclusive = no clear call, values can overlap the other calls; inactive = above about -39%
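After 16 h attachment at 37C, HFF cells received test compound and HCMV-luciferase (1 PFU/cell); reporter luminescence read 72 h later, data normalized against buffer-only and known inhibitor Salinomycin.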
* marks the source's active call; other numbers are inactive results; i = inactive; ? = inconclusive; . = not tested or not shown; [ ] = remark or other dose. Most compounds without a hit are left out; they make up all but 7.3% or so of the library. % is scaled to controls: 0 for no effect and ±100 for the full control effect.

SMILES	FMDV antiviral	Vaccinia mCherry	Vaccinia Venus	HCV inhibitor	HCMV antiviral
CCOc1ccc(Nc2ncnc3ccc([N+](=O)[O-])cc23)cc1	?	-21.3%	-25.0%	?	-68.9*
COc1ccccc1N1CCN(C(=S)Nc2ccc(S(=O)(=O)N3CCOCC3)cc2)CC1	25.1µM*	?	?	?	3.6
O=C(COc1ccccc1)NC1CCS(=O)(=O)C1 (configuration not stated)	-10.8%	.	.	11.0%	1.9
CCN(CC)S(=O)(=O)c1cc(C(=O)Nc2ccc(Cl)cn2)ccc1C	-58.6%	.	?	15.8µM*	40.6
O=C(OCc1ccccc1)/C(=C(\O)c1ccccc1Br)c1ccc(-c2ccccc2)cn1	-6.0%	-11.8%	-5.9%	-23.1%	10.2
CC(/C=C/c1ccco1)=N\NC(=O)CNc1cccc(C)c1	-16.0%	.	.	19.9%	-60.7*
CC1=Nc2cc(C(=O)NCc3ccco3)ccc2Sc2ccc(C)cc21	7.4%	?	?	?	-92.2*
CCOc1ccc(NC(=O)Nc2nc(SCC)ns2)cc1	-29.7%	-28.7%	-25.3%	?	-60.7*
FCCCOc1ccc(-c2ccnc(-c3ccccc3)n2)cc1	31.4%	.	-5.2%	?	12.7
O=C(CNS(=O)(=O)c1ccccc1)N1CCc2ccccc2C1	29.4%	-13.4%	-8.2%	10.4%	37.9
Nc1nc(Cl)nc2c1ncn2C1CC(O)C(CO)O1 (configuration not stated)	0.0%	2.51µM*	?	-12.0%	-1.9
Cc1cc(C)n(-c2nc(Nc3ccccc3C(F)(F)F)nc(-n3nc(C)cc3C)n2)n1	?	.	12.6µM*	5.62µM*	-98.4*
CC(C)(C)C1CCc2c(sc(NC(=O)c3ccc(Cl)cc3)c2C(=O)NCc2ccco2)C1 (configuration not stated)	-19.0%	i	-5.3%	.	2.1
Cc1ccc(-c2cc3onc(-c4ccccc4)c3c(=O)n2C)cc1	17.8µM*	-26.4%	?	-10.0%	-70.8*
O=C(Cn1c(=O)c2cc(Cl)ccc2n2nncc12)Nc1ccccc1	-3.1%	-6.2%	-2.6%	.	7.9
Cn1cc(S(=O)(=O)N2CCCCC2)cc1C(=O)Nc1cccc(C#N)c1	-14.6%	-7.5%	-12.6%	.	-13.9
CCC(C)n1c(=N)c(C(=O)NC2CCCCC2)cc2c(=O)n3cc(C)ccc3nc21 (configuration not stated)	-5.4%	-23.1%	-21.7%	.	2.2
CC(=O)c1ccc2c3c(cccc13)CC2	-4.6%	i	-9.0%	-14.6%	13.4
COc1ccc2cc(C#N)c(SCC(=O)N3CC(=O)Nc4ccccc43)nc2c1	-13.6%	.	.	?	.
O=C(NC[C@H]1CCCO1)c1cccc2c1C(=O)c1ccc(-c3ccc(F)cc3OCc3ccccc3)cc1S2(=O)=O	?	?	?	10µM*	-34.1
Cc1ccccc1CN1CCc2nc(N3CCN(c4ccccn4)CC3)ncc2C1	?	?	?	.	-27.1
N/C(=N\OC(=O)c1cccc2ccccc12)c1ccccn1	-13.0%	-4.7%[7.34 µM]	-2.3%[7.34 µM]	?	26.8
Cc1c(C(c2ccc(C(=O)O)cc2)c2c(C)n(C)n(-c3ccccc3)c2=O)c(=O)n(-c2ccccc2)n1C	15.7%	-13.8%	-2.1%	3.55µM*	9.2
CCCCCCCCCC[n+]1ccc(/C=C/c2c(C)[nH]c3ccccc23)cc1	.	?	397.9%	.	.
COc1cc(CN2CCc3nc(N4CCN(c5ncccn5)CC4)ncc3C2)cc(OC)c1OC	28.2µM*	-25.0%	?	.	-62.9*
SMILES	FMDV antiviral	Vaccinia mCherry	Vaccinia Venus	HCV inhibitor	HCMV antiviral
CCOC(=O)C1(Cc2cccc(OC)c2)CCN(Cc2cccc(O)c2)CC1	?	-5.6%	-7.3%	-19.5%	-29.8
Cc1ccnc(N/N=C/c2ccccc2)n1	-3.6%	-7.2%	-12.7%	-1.5%	37.2
COc1ccc2cc3[n+](cc2c1O)CCc1cc2c(cc1-3)OCO2	10µM*	i	6.6%	.	-1.5
COc1ccccc1-c1ccc2ncnc(N(C)C)c2c1	?	8.7%	0.0%	.	.
CCN(CC(=O)NCc1ccc(F)cc1)CC(=O)NC1CCCC1	11.4%	5.4%	-16.1%	0.891µM*	-10.7
O=C(Nc1ccc2c(c1)OCO2)c1cc(-c2ccc(Br)cc2)on1	?	-9.5%	-3.7%	.	15.7
CN1C(=O)C2(NC(=O)c3ccccc3N2C)c2ccccc21 (configuration not stated)	-10.7%	.	.	-8.8%	89.0
COc1ccc(N(Cc2cc(=O)[nH]c3ccccc23)C(=O)CCl)cc1	20µM*	-19.1%	-27.3%	?	-101.2*
Cc1ccc(NC(=O)CSc2ncc(-c3ccccc3)n2C(=O)c2ccccc2)cc1	34.0%	.	.	15.1%	6.3
Cc1ccc(NC(=O)c2ccccc2N2C(=O)C3C4C=CC(C5CC45)C3C2=O)cc1C (configuration not stated)	6.9%	-16.3%	-17.2%	-12.3%	-3.7
O=C1CC(N2CCN(c3nc4ccccc4s3)CC2)C(=O)N1Cc1cccs1 (configuration not stated)	?	.	?	14.1µM*	-3.0
Nc1[nH]c(=O)nc2nnsc12	.	-12.2%	3.2%	.	.
COc1cc(C(C)=O)ccc1OCCCN1CCC(c2noc3cc(F)ccc23)CC1	.	.	.	.	14.8
O=C(Nc1ccc(F)cc1)c1cccc(N2C(=O)C3C4C=CC(C5CC45)C3C2=O)c1 (configuration not stated)	?	i	-18.9%	?	12.7
COCCN(Cc1cc2cc(C)ccc2n2nnnc12)C(=S)Nc1cccc(C)c1	-16.7%	.	.	11.2µM*	53.9
O=C(CCCN1C(=O)/C(=C/c2ccco2)SC1=S)Nc1ccccc1C(=O)O	-4.0%	.	.	12.2%	-29.4
COc1cc(-c2cc3n(C)c(C)c(CCC(=O)NC4CCCCC4)c(=O)n3n2)cc(OC)c1OC	-1.3%	-10.3%	-6.4%	.	152.3
CC(C)CC(C(=O)NC1CCCCC1)N(Cc1cccs1)C(=O)c1snc(C(N)=O)c1N (configuration not stated)	-33.9%	.	.	12.6µM*	?
O=C1S/C(=C\c2ccc(N3CCOCC3)o2)C(=O)N1Cc1c(F)cccc1Cl	.	-6.8%	20.1%	?	9.4
COc1ccc(OCc2nnnn2-c2ccccc2)cc1	1.0%	.	.	-3.2%	-37.5
CCCCCCCn1c(=O)c(C(=O)OC)c(N)c2ccccc21	12.6µM*	-5.5%[7.34 µM]	-10.9%[7.34 µM]	?	-89.3*
CC(C)c1nnc(NC(=O)c2nc(S(=O)(=O)Cc3ccccc3F)ncc2Cl)s1	28.2µM*	.	.	?	-111.1*
CC(C)c1ccc(/C=N/NC(=O)c2cccc(Cl)c2)cc1	-54.6%	?	?	7.08µM*	70.5
O=C(C[C@@H]1CC[C@@H]2[C@H](COC[C@H](O)CN2CCC(F)(F)F)O1)NCc1ccc2c(c1)OCO2	-9.4%	-17.0%	-14.5%	.	1.4
